Rows were chosen to be rich in hits. Some 2.3% of all compounds tested hit in one or more screens of this group.
IkB signaling: IkB pathway inhibition in ABC-DLBCL cells | ABC-DLBCL IkBa-CBG/CBR dual luciferase ratio, 4 h; response scale: scaled: untreated 0%, proteasome inhibitor 100% | hit rate 0.04% among 110,000 | Potency, µM (series often up to 57.1 µM); active = well fitted curve in the direction sought with a large enough effect in the signal ratio, not every such curve was filed as active; inconclusive = small, poorly fitted or top-dose-only effect, or a change in a side signal; the % refers to the signal ratio;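 note: the direction sought is a rising ratio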
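Luminescence ratio of IκBα-fused green versus native red beetle luciferase in OCI-Ly3 cells, 4 h post-doxycycline with compound; red signal alone, scaled from basal (0%) to zero light (-100%), flagged nonspecific or cytotoxic effects.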
p53ts 39C tox: kills p53ts cells at the nonpermissive temperature; H1299-p53A138V viability at 39C, ATP luminescence, 24 h; Potency, µM (highest dose often 46.1 µM), usual class: cytotoxic; hit rate 1.5% among 130,000; AID 902; note: nearly all actives have a fitted effect of over 55% in size
p53ts 32C tox: p53ts cell cytotoxicity, permissive temperature; H1299-p53A138V at 32C, ATP luminescence viability, 24 h; Potency, µM (titrated, usually from 46.1 µM), most hits filed as cytotoxic; hit rate 0.93% among 130,000; note: nearly all actives have a fitted effect of over 55% in size
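ATP-content luminescence (ATPlite) read-out after 24 h compound exposure at 32C in H1299-p53A138V cells (600/well). Tested up to 46 uM. Normalized to DMSO (0%) and 100 uM tamoxifen (100% killing); Hill-fit AC50.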
Imprint erasure: genomic imprint erasure induction; mouse ES Peg3-LacZ reporter, beta-gal luminescence, 40 h; Potency, µM (titrated, usually from 60.7 µM), actives largely listed as activators; hit rate 0.02% among 110,000; AID 1948
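Readout: BetaGlo luminescence (5 min, room temp) for LacZ from the normally silent maternal Peg3 allele in female Peg3LacZ-Neo ES cells. Cells 300/well, 40 h, 37C, 5% CO2. Data normalized per plate to negative controls.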
ERK AVP inh: blocks ERK signaling stimulated by vasopressin; HEK293-V1b, vasopressin-stimulated pERK AlphaScreen; Potency, µM (highest dose often 57.5 µM), actives largely listed as inhibitors; hit rate 0.99% among 72,000; AID 995; note: nearly all actives have a fitted effect of over 55% in size
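Overnight-seeded V1b-HEK293 cells in 1% FBS got compound, then vasopressin (25 nM final, 5 min, 37C), then lysis buffer. AlphaScreen detection of phospho-ERK; activity normalized to basal and full-stimulation controls.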
Hits are given with their value; ! = not active in a repeat; [ ] = another dose, or the depositor's remark. Unless noted, calls come from the whole dose curve; as a rule, active = well fitted curve in the direction sought with a large enough effect; inconclusive = small, poorly fitted or top-dose-only effect, or another doubt; inactive = no such curve, though single readings can be large; an effect the other way counts as inactive or inconclusive.

What do the screens show for `CCCOc1ccccc1NC(=O)c1ccc(N)cc1`?
IkB signaling: inactive; p53ts 39C tox: inactive; p53ts 32C tox: inactive; Imprint erasure: inactive; ERK AVP inh: inactive

Results for Cc1cc(C)c(CSc2nnc(C)n3c2cc2occc23)c(C)c1 ?
IkB signaling: inactive; p53ts 39C tox: 20µM; p53ts 32C tox: inactive; Imprint erasure: inactive[10.9 µM]

What do the screens show for `O=C(Nc1ccc2c(c1)Cc1ccccc1-2)[C@@H]1[C@H](C(=O)O)[C@]2(Cl)C(Cl)=C(Cl)[C@@]1(Cl)C2(Cl)Cl`?
IkB signaling: inactive[11.4 µM]; p53ts 39C tox: inactive[9.22 µM]; p53ts 32C tox: inactive[9.22 µM]; Imprint erasure: inactive[10.9 µM]; ERK AVP inh: inactive[11.5 µM]

Results for CN(C)c1ccc(/C=C(\C#N)c2nc3ccccc3c(=O)[nH]2)cc1 ?
IkB signaling: inconclusive; p53ts 39C tox: 0.316µM; p53ts 32C tox: 0.316µM; Imprint erasure: inactive[10.9 µM]

How did CCCCNC(=O)c1ccc(Cc2nc3ccccc3[nH]2)cc1 do in these assays?
p53ts 39C tox: inactive; p53ts 32C tox: inactive

Results for CCOC(=O)c1cccc(NC(=O)c2cc3ccccn3n2)c1 ?
IkB signaling: inconclusive; p53ts 39C tox: 13µM; p53ts 32C tox: 10µM; Imprint erasure: inactive[10.9 µM]

How did COc1ccc(C2=NOC(C(=O)Nc3cc(Br)ccc3O)C2)cc1OC (stereo not drawn) do in these assays?
IkB signaling: inconclusive; p53ts 39C tox: inconclusive; p53ts 32C tox: inconclusive; Imprint erasure: inactive; ERK AVP inh: 10µM

How did C[C@@]12C[C@H](O)C3[C@H](CCC4=CC(=O)CC[C@]43C)[C@H]1CC[C@@H]2c1csc(N)n1 (stereo partly drawn) do in these assays?
Imprint erasure: inactive[10.9 µM]

How did COc1cc(C(=O)Nc2ccc3c(c2)OCCO3)ccc1OC(F)F do in these assays?
IkB signaling: inconclusive; p53ts 39C tox: 13µM; p53ts 32C tox: 16µM; Imprint erasure: inactive; ERK AVP inh: inconclusive

Results for CCOc1ccccc1NC(=O)c1ccc(NC(=O)c2ccco2)cc1 ?
p53ts 39C tox: inactive; p53ts 32C tox: inactive

What do the screens show for `O=C(c1ccc(OCCN2CCCCC2)cc1)c1c(-c2ccc(O)cc2)sc2cc(O)ccc12`?
IkB signaling: inactive; p53ts 39C tox: 25µM!; p53ts 32C tox: 20µM!; Imprint erasure: inactive; ERK AVP inh: inconclusive

Results for Cc1cc(C(=O)CSc2nncs2)c(C)n1-c1c(C)n(C)n(-c2ccccc2)c1=O ?
IkB signaling: inactive; p53ts 39C tox: inactive; p53ts 32C tox: inactive; Imprint erasure: inactive; ERK AVP inh: inactive

How did O=C(/C=C\Nc1cccc(F)c1)c1ccc2c(c1)OCO2 do in these assays?
IkB signaling: inconclusive; p53ts 39C tox: 10µM; p53ts 32C tox: 3.98µM; Imprint erasure: inactive; ERK AVP inh: inactive

How did N#Cc1cccc(-c2cc(NCc3cccnc3)ncn2)c1 do in these assays?
IkB signaling: inactive[11.4 µM]; p53ts 39C tox: inactive; p53ts 32C tox: inactive; Imprint erasure: inactive; ERK AVP inh: inactive

What do the screens show for `CCC[C@H](Sc1nc(N)nc2nc[nH]c12)C(=O)O`?
IkB signaling: inactive[11.4 µM]; p53ts 39C tox: inactive[9.22 µM]; p53ts 32C tox: inactive[9.22 µM]; Imprint erasure: inactive[10.9 µM]; ERK AVP inh: inactive[11.5 µM]

Results for COc1ccc2c(c1OC)C(Cc1ccccc1)N1CCc3cc4c(cc3C1C2)OCO4 (stereo not drawn) ?
p53ts 39C tox: inactive; p53ts 32C tox: inactive; Imprint erasure: inactive; ERK AVP inh: inactive

Results for C[C@@]12CC[C@@H]3[C@@H](CC[C@H]4C[C@@H](O)CC[C@]43C)[C@H]1CC[C@@H]2c1cc(C(F)(F)F)n[nH]1 ?
IkB signaling: inactive[11.4 µM]; p53ts 39C tox: inactive[9.22 µM]; p53ts 32C tox: inactive[9.22 µM]; Imprint erasure: inactive[10.9 µM]; ERK AVP inh: inactive[11.5 µM]

Results for CCc1nnc(NC(=O)c2ccc(OC)cc2OC)s1 ?
IkB signaling: inconclusive; p53ts 39C tox: inconclusive; p53ts 32C tox: 16µM; Imprint erasure: inactive; ERK AVP inh: inactive

How did Cc1ccc(Nc2c(-c3c[nH]c4ccccc34)nc3ccccn23)cc1 do in these assays?
IkB signaling: inconclusive; p53ts 39C tox: 16µM; p53ts 32C tox: inconclusive; Imprint erasure: inactive[10.9 µM]

What do the screens show for `CCCCN(CCCC)S(=O)(=O)c1ccc(C(=O)Nc2nnc(COC)o2)cc1`?
IkB signaling: inactive; p53ts 39C tox: 10µM; p53ts 32C tox: inactive; Imprint erasure: inactive; ERK AVP inh: inactive

How did Cc1ccnc(Nc2nc(-c3c(C)nc4sccn34)cs2)c1 do in these assays?
IkB signaling: inconclusive; p53ts 39C tox: inactive; p53ts 32C tox: inconclusive; Imprint erasure: inactive; ERK AVP inh: 25µM

How did COc1ccc(C(=O)C(CN2CCOCC2)c2ccccc2)cc1F (stereo not drawn) do in these assays?
IkB signaling: inconclusive; p53ts 39C tox: 20µM; p53ts 32C tox: inconclusive; Imprint erasure: inactive; ERK AVP inh: inactive

What do the screens show for `C/C(=N\Nc1nc2ccccc2[nH]1)c1cc2ccccc2o1`?
p53ts 39C tox: 13µM; p53ts 32C tox: 16µM

Results for CCOC(=O)c1ccc(N2C(=O)c3n[nH]c(-c4cccs4)c3C2c2cccc(O)c2)cc1 (stereo not drawn) ?
IkB signaling: inconclusive; p53ts 39C tox: inconclusive; p53ts 32C tox: inconclusive; Imprint erasure: inactive[10.9 µM]

What do the screens show for `COc1ccc(/C=N/n2cc(-c3ccccc3)nc2N)cc1`?
IkB signaling: inconclusive; p53ts 39C tox: inactive; p53ts 32C tox: inactive; Imprint erasure: inactive; ERK AVP inh: inactive

What do the screens show for `O=C(Nc1ccc(Cl)cc1)c1cc(S(=O)(=O)NC2CCCCCC2)ccc1F`?
IkB signaling: inconclusive; p53ts 39C tox: 13µM; p53ts 32C tox: inactive; Imprint erasure: inactive[10.9 µM]

Results for O=C(NCc1ccccc1Cl)C1CCC(CNS(=O)(=O)c2ccc(Br)s2)CC1 (stereo not drawn) ?
IkB signaling: inactive; p53ts 39C tox: 12.6µM; p53ts 32C tox: inconclusive; Imprint erasure: inactive[10.9 µM]

How did Nc1c2c(nc3ccccc13)CCC[C@H]2O do in these assays?
IkB signaling: inactive; p53ts 39C tox: inactive; p53ts 32C tox: inactive; ERK AVP inh: inactive

Results for CCc1nnc(NC(=O)Nc2ccccc2OC)s1 ?
IkB signaling: inactive; p53ts 39C tox: inactive; p53ts 32C tox: inactive; Imprint erasure: inactive; ERK AVP inh: inactive

How did COc1ccc(NC(=O)c2ccc3c(c2)OCO3)cc1Cl do in these assays?
IkB signaling: inactive; p53ts 39C tox: 13µM; p53ts 32C tox: 5µM; Imprint erasure: inactive; ERK AVP inh: inactive

Results for COc1ccc(S(=O)(=O)Nc2cc(-c3cn4ccc(C)cc4n3)ccc2C)cc1OC ?
IkB signaling: inconclusive; p53ts 39C tox: inactive; p53ts 32C tox: inactive; Imprint erasure: inactive[10.9 µM]

How did O=C(Nc1ccc2c(c1)OCCO2)c1cncc(Br)c1 do in these assays?
IkB signaling: inactive; p53ts 39C tox: 10µM; p53ts 32C tox: 10µM; Imprint erasure: inactive; ERK AVP inh: inactive

Results for C#CCCCO/N=C1/C[C@@H](O)[C@@H](O)[C@@H]2[C@@H]3C(=O)N(CCC(=O)OCC)C(=O)[C@H]3CC[C@H]12 ?
p53ts 39C tox: inactive[9.22 µM]; p53ts 32C tox: inactive[9.22 µM]; ERK AVP inh: inactive[11.5 µM]

What do the screens show for `Nc1ncnc2c1ncn2[C@H]1O[C@@H](C(=O)O)[C@@H](O)[C@H]1O`?
IkB signaling: inactive[11.4 µM]; p53ts 39C tox: inactive[9.22 µM]; p53ts 32C tox: inactive[9.22 µM]; Imprint erasure: inactive[10.9 µM]; ERK AVP inh: inactive[11.5 µM]

Results for COc1cc(CNc2cc(C)ccc2C)cc(OC)c1OC ?
p53ts 39C tox: inactive; p53ts 32C tox: inactive

What do the screens show for `C/C=C1\CC2C=CC1C2` (stereo not drawn)?
IkB signaling: inactive; p53ts 39C tox: inactive; p53ts 32C tox: inactive[1.84 µM]; Imprint erasure: inactive; ERK AVP inh: inactive
